# Measurements: PubChem BioAssay (NCATS)
# Unmarked numbers belong to inactive results. Inconclusive results are not listed. A call without a number means that no potency is given here. Calls of active or inactive are those of the source. Unless noted, the call rests on the fitted dose curve; in most records, active means well fitted curve in the direction sought with a large enough effect; inconclusive means small, poorly fitted or top-dose-only effect, or another doubt; inactive means no such curve, though single readings can be large; an effect the other way counts as inactive or inconclusive.
# Assays:
# [1] = molecular target: Lysosomal acid glucosylceramidase (Homo sapiens) (UniProt P04062); experiment: Glucocerebrosidase-p2 (AID 348; in the data active means potency below about 10 µM; further: potency means the concentration at half of the fitted maximal effect); details: purified GBA, blue fluorogenic substrate, 40 min
# Method in brief: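 Normal human glucocerebrosidase (0.2 nM) with blue fluorogenic substrate (80 uM final) in citrate/phosphate pH 5.9 with 10mM sodium taurocholate, 0.01% tween-20; 40 min RT, NaOH/glycine stop; fluorescence Ex 365/Em 440; AC50 from a titration from 0.6 nM upwards.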
# [2] = Confirmation and Secondary Assay for Modulators of Hemoglobin Beta Chain Splicing at IVS2 654 locus (AID 910); details: HeLa EGFP-654 splicing reporter, GFP fluorescence, 48 h; series mostly up to 38.3 µM;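 further: HeLa cells stably carrying EGFP split by mutant beta-globin IVS2-654 intron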
# Method in brief: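 HeLa cells stably expressing EGFP interrupted by β-globin IVS2-654 intron, seeded overnight in Opti-MEM/2% FCS, then treated 2 days at 37 °C. Restored splicing read as total peak GFP intensity per well by laser scanning cytometry (488 nm excitation, 500–520 nm emission); 500 nM antisense PNA as control.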
# [3] = Confirmation and Secondary Assay for Modulators of Hemoglobin Beta Chain Splicing at IVS2 705 locus (AID 930); details: HeLa EGFP-705 splicing reporter, GFP fluorescence, 48 h; series mostly up to 38.3 µM;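 further: HeLa cells stably expressing the EGFP-705 splicing reporter; GFP fluorescence per well restored by corrected splicing of the IVS2-705 intron in EGFP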
# Method in brief: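 Secondary splice-site specificity test uses HeLa expressing CMV-driven EGFP interrupted by IVS2-705; cells were treated 2 days at 37C with 500 nM antisense PNA as positive control.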
# [4] = molecular target: Luciferin 4-monooxygenase (Photinus pyralis) (UniProt P08659); experiment: Biochemical firefly luciferase enzyme assay for NPC (AID 624030);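 further: purified P. pyralis luciferase at 10 nM with luciferin and ATP substrate; nearly all actives have a fitted effect of over 70% in size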; details: purified P. pyralis luciferase, luminescence, 5 min; series mostly up to 58.6 µM
# Method in brief: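 Purified P. pyralis luciferase at 10 nM in 50 mM Tris Acetate (final), luminescence read within 5 minutes of enzyme addition to compounds. Activity normalised to PTC124 versus DMSO; concentration-response curves classed by r2, magnitude and activity.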
# [5] = S16 Schwann cell viability assay (CellTiter-Glo assay) (AID 624031); details: S16 rat Schwann cells viability, 24 h; series mostly up to 57.5 µM;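 further: cellular ATP luminescence as a viability measure; nearly all actives have a fitted effect of over 70% in size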
# Method in brief: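 This viability control uses native rat S16 Schwann cells grown in DMEM plus 10% FBS. After a 24 h compound treatment at 37 °C, CellTiter-Glo luminescence reports ATP content, scaled against DMSO-treated and cell-free wells.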
# [6] = S16 Schwann cell PMP22 intronic element firefly luciferase assay (AID 624032); details: S16 rat Schwann cells, PMP22 element FLuc, 24 h; series mostly up to 57.5 µM; further: nearly all actives have a fitted effect of over 30% in size
# Method in brief: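 Rat S16 Schwann cells stably carrying firefly luciferase driven by a PMP22 intronic element, in 10% FBS, treated 24 h at 37 C. ONE-Glo luminescence normalized to PTC124 control and DMSO (0%); curves classed by r2, magnitude and activity.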
# [7] = S16 Schwann cell PMP22 intronic element beta-lactamase assay (AID 624044; calls by dose curve; further: nearly all actives have a fitted effect of over 15% in size); details: S16 rat Schwann cells, PMP22 element beta-lactamase FRET, 24 h; series mostly up to 38.3 µM
# Method in brief: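 Beta-lactamase reporter under a PMP22 intronic regulatory element in stable S16 rat Schwann cells; 24 h compound exposure. 460 nm blue signal normalized between DMSO (0%) and potassium clavulanate, with 535 nm FRET tracking viability; curves classed by r2 and response.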
# 3D7 = experiment: qHTS profiling for inhibitors of Plasmodium falciparum proliferation (AID 504749); further: nearly all actives have a fitted effect of over 60% in size; further: potency means the concentration at half of the fitted maximal effect; details: P. falciparum in erythrocytes, SYBR Green DNA, 72 h; series mostly up to 28.7 µM
# Method in brief: (§1)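 Each compound contacts P. falciparum-infected red blood cells for 72 h at 37 C; lysis buffer (Tris, EDTA, saponin, Triton X, SYBR Green I) is added and fluorescence measured next morning; values normalized to controls.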
# 7G8 = experiment: as above; details: P. falciparum in erythrocytes, SYBR Green DNA, 72 h; series mostly up to 28.7 µM
# Method in brief: as §1
# AA1029 = experiment: as above; details: P. falciparum in erythrocytes, SYBR Green DNA, 72 h; series mostly up to 28.7 µM
# Method in brief: as §1
# CP215 = experiment: as above; details: P. falciparum in erythrocytes, SYBR Green DNA, 72 h; series mostly up to 28.7 µM
# Method in brief: as §1
# CP260 = experiment: as above; details: P. falciparum in erythrocytes, SYBR Green DNA, 72 h; series mostly up to 28.7 µM
# Method in brief: as §1
# CP335 = experiment: as above; details: P. falciparum in erythrocytes, SYBR Green DNA, 72 h; series mostly up to 28.7 µM
# Method in brief: as §1
# DIV14 = experiment: as above; details: P. falciparum in erythrocytes, SYBR Green DNA, 72 h; series mostly up to 28.7 µM
# Method in brief: as §1
# DIV17 = experiment: as above; details: P. falciparum in erythrocytes, SYBR Green DNA, 72 h; series mostly up to 28.7 µM
# Method in brief: as §1
# Dd2 = experiment: as above; details: P. falciparum in erythrocytes, SYBR Green DNA, 72 h; series mostly up to 28.7 µM
# Method in brief: as §1
# GB4 = experiment: as above; details: P. falciparum in erythrocytes, SYBR Green DNA, 72 h; series mostly up to 28.7 µM
# Method in brief: as §1
# ICS = experiment: as above; details: P. falciparum in erythrocytes, SYBR Green DNA, 72 h; series mostly up to 28.7 µM
# Method in brief: as §1
# TAB165 = experiment: as above; details: P. falciparum in erythrocytes, SYBR Green DNA, 72 h; series mostly up to 28.7 µM
# Method in brief: as §1
# ATS189 = experiment: as above; details: P. falciparum in erythrocytes, SYBR Green DNA, 72 h; series mostly up to 28.7 µM
# Method in brief: as §1
# Chain of Luciferin 4-monooxygenase (Photinus pyralis) (P08659 whole entry, looked up): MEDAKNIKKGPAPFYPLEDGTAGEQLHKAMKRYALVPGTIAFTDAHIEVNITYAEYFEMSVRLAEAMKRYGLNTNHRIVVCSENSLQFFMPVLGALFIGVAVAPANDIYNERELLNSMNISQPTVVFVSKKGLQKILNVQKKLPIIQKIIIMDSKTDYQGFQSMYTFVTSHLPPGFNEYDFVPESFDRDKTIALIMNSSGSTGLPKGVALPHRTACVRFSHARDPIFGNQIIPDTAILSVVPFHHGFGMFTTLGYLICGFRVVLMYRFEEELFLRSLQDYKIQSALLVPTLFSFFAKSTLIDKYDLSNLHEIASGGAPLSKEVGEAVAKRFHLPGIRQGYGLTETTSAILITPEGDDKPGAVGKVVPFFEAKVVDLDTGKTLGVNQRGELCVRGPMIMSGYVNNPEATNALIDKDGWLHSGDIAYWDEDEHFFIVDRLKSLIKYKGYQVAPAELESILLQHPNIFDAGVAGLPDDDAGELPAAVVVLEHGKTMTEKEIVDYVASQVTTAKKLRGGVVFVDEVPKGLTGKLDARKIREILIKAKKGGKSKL
# Chain of Lysosomal acid glucosylceramidase (Homo sapiens) (P04062 whole entry, looked up): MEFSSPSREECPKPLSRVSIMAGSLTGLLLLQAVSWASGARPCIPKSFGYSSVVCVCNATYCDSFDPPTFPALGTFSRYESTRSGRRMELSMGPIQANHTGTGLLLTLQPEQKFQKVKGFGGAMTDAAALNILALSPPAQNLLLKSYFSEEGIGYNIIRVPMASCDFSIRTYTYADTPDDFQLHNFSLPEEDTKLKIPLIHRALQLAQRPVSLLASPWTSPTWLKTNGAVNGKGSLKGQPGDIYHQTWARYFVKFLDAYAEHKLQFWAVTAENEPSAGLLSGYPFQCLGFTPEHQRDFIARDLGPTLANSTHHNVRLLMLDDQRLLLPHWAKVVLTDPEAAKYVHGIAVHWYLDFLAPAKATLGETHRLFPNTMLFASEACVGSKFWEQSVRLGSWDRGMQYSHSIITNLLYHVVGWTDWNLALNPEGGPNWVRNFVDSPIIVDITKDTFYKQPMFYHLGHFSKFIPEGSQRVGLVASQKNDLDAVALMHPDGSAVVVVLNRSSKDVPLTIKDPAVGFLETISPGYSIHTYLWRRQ
smiles,measurement,setting,value
COc1cc(N=Nc2cccc(S(N)(=O)=O)c2)c2ccccc2c1N,Potency,[1],> 11.4 µM
COC(=O)CC[C@@H](C)[C@@H]1CC[C@@H]2[C@@H]3CC[C@H]4C[C@@H](O)CC[C@@]4(C)[C@@H]3CC[C@]21C,Potency,[1],> 11.4 µM
N=c1ccn2c(n1)O[C@@H]1[C@@H](O)[C@H](CO)O[C@H]12,outcome,[2],inactive
same,outcome,[3],inactive
Cc1cnc(CNc2nc(-c3cccnc3)nc3ccccc23)cn1,outcome,[2],inactive
same,outcome,[3],inactive
C[C@H]1C[C@@H]2[C@H]3CCC4=CC(=O)C=C[C@@]4(C)[C@@]3(Cl)[C@@H](O)C[C@]2(C)[C@]1(OC(=O)c1ccco1)C(=O)CCl,outcome,[4],inactive
same,Potency,[5],inactive
same,Potency,[6],inactive
same,outcome,[7],inactive
same,Potency,3D7,3.98 µM (active)
same,Potency,7G8,1.78 µM (active)
same,Potency,AA1029,3.16 µM (active)
same,Potency,CP215,5.1 µM (active)
same,Potency,CP260,3.98 µM (active)
same,Potency,CP335,5.73 µM (active)
same,Potency,DIV14,5.1 µM (active)
same,Potency,DIV17,7.21 µM (active)
same,Potency,Dd2,3.55 µM (active)
same,Potency,GB4,6.42 µM (active)
same,Potency,ICS,3.55 µM (active)
same,Potency,TAB165,3.55 µM (active)
CO/N=C(\C(=O)N[C@@H]1C(=O)N2C(C(=O)[O-])=C(C[N+]3(C)CCCC3)CS[C@@H]12)c1csc(N)n1,outcome,[4],inactive
same,Potency,[5],inactive
same,Potency,[6],inactive
same,outcome,[7],inactive
same,Potency,3D7,inactive
same,Potency,7G8,inactive
same,Potency,AA1029,inactive
same,Potency,ATS189,inactive
same,Potency,CP215,inactive
same,Potency,CP260,inactive
same,Potency,CP335,inactive
same,Potency,DIV14,inactive
same,Potency,DIV17,inactive
same,Potency,Dd2,inactive
same,Potency,GB4,inactive
same,Potency,ICS,inactive
same,Potency,TAB165,inactive
C[C@@H]1C[C@H]2[C@H]3C[C@@H](F)C4=CC(=O)C=C[C@]4(C)[C@@]3(Cl)[C@@H](O)C[C@@]2(C)[C@@H]1C(=O)COC(=O)C(C)(C)C,outcome,[4],inactive
same,Potency,[5],inactive
same,Potency,[6],inactive
same,outcome,[7],inactive
same,Potency,3D7,12.6 µM (active)
same,Potency,7G8,4.47 µM (active)
same,Potency,AA1029,inactive
same,Potency,ATS189,inactive
same,Potency,CP215,inactive
same,Potency,CP260,12.6 µM (active)
same,Potency,CP335,12 µM (active)
same,Potency,DIV14,inactive
same,Potency,Dd2,12.6 µM (active)
same,Potency,GB4,inactive
same,Potency,ICS,6.31 µM (active)
same,Potency,TAB165,inactive
